# Results as given in PubChem BioAssay AID1117288 (Broad Institute, 2014).
# Entries with a potency or affinity are not part of this list. Results filed as inconclusive are left out. Unmarked numbers belong to inactive results. Activity calls are given as the source filed them.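 The calls were made as follows: active = compound whose fitted half-inhibition dose sits at or below twice its top tested dose in every test run; inconclusive = test runs disagree, or every run is unclear; inactive = inactive in every test run.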
# Biological target: Leucyl-cystinyl aminopeptidase (Mus musculus) (UniProt Q8C129)
# Experiment: mouse IRAP aminopeptidase activity inhibition – biochemical, dry powder samples, set 3, selectivity assay for ERAP1 modulator project, dose response (AID 1117288)
# Settings: purified IRAP enzyme, Leu-AMC fluorescence, 1 h; series mostly up to 50 µM; activity change, negative = inhibition: at the top concentration
# Leucyl-cystinyl aminopeptidase (Mus musculus), sequence (Q8C129 whole entry, looked up): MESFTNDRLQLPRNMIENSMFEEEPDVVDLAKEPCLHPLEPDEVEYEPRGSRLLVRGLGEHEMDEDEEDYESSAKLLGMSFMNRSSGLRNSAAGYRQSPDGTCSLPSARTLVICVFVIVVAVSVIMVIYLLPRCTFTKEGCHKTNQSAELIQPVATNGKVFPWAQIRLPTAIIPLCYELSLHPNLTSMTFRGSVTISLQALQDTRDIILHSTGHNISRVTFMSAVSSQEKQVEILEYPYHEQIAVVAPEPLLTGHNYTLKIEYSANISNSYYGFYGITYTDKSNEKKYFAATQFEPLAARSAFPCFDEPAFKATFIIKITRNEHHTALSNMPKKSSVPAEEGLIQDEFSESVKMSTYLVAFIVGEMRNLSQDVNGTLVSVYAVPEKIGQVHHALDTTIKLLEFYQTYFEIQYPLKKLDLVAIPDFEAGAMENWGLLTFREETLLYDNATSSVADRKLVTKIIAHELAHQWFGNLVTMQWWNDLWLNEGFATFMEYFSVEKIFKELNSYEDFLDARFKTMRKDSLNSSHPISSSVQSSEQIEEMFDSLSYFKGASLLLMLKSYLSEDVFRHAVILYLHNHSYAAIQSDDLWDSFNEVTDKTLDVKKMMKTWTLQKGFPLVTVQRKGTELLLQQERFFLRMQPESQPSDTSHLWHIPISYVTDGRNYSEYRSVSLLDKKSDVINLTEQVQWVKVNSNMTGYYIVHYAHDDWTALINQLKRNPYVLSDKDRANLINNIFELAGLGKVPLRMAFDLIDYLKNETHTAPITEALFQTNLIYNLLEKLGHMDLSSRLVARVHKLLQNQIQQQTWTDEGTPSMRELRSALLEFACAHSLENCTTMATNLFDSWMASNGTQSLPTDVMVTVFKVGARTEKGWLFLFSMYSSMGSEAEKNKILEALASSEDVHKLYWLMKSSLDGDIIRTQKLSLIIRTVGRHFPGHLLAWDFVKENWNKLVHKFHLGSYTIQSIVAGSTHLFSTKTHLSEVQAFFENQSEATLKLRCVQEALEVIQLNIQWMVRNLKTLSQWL
SMILES,"activity change, negative = inhibition",outcome
COc1ccc(C(=O)O)cc1S(=O)(=O)Nc1cccc(N2CCCCC2)c1C(F)(F)F,13.9%,
O=C(O)c1cccc(S(=O)(=O)Nc2cc(C(F)(F)F)ccc2N2CCCCC2)c1,22.7%,
COc1ccc(C(=O)O)cc1S(=O)(=O)Nc1ccc(N2CCCCC2)cc1C(F)(F)F,9.65%,
COc1ccc(C(=O)O)cc1S(=O)(=O)N1CCN(c2ccc(C(F)(F)F)cc2N)CC1,14.3%,
COc1ccc(C(=O)O)cc1S(=O)(=O)Nc1cc(C(F)(F)F)ccc1N(C)C,3.47%,
COc1ccc(C(=O)O)cc1S(=O)(=O)Nc1cc(C)ccc1N1CCCCC1,-13.8%,
COc1ccc(C(=O)O)cc1S(=O)(=O)Nc1cc(C(F)(F)F)ccc1N1CCCCC1,,inactive
O=C(O)c1ccc(Cl)c(S(=O)(=O)Nc2cc(C(F)(F)F)ccc2N2CCCCC2)c1,17.3%,
Cc1ccc(C(=O)O)cc1S(=O)(=O)Nc1cc(C(F)(F)F)ccc1N1CCCCC1,-2.16%,
COc1ccc(C(=O)O)cc1S(=O)(=O)Nc1cc(F)ccc1N1CCCCC1,13.7%,
O=C(O)c1ccc(Br)c(S(=O)(=O)Nc2cc(C(F)(F)F)ccc2N2CCCCC2)c1,-5.39%,
COc1ccc(C(=O)O)cc1S(=O)(=O)Nc1ccccc1N1CCCCC1,3.15%,
O=C(O)c1cc(F)cc(S(=O)(=O)Nc2cc(C(F)(F)F)ccc2N2CCCCC2)c1,-0.991%,
COc1ccc(C(=O)O)cc1S(=O)(=O)N(C)c1cc(C(F)(F)F)ccc1N1CCCCC1,5.09%,
Cc1ccc(S(=O)(=O)Nc2cc(C(F)(F)F)ccc2N2CCCCC2)cc1C(=O)O,0.616%,
